The record followed here is PubChem BioAssay AID449768 (Vanderbilt High Throughput Screening Facility, 2010).

SMILES strings stand for the structures. The whole screen tested about 110,000 compounds, of which about 1,400 (1.3%) were called active. What follows is part of a selection rich in actives, with near analogues and random picks from the rest. Values without a mark were called inactive.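 How the source made its calls: active means Z score or B-score, a plate-position-corrected score, falls beyond the plate's 99.7% confidence bounds, in either direction; inactive means both scores lie inside the 99.7% bounds.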

Chain of Sodium-dependent dopamine transporter (Homo sapiens) (Q01959 whole entry, looked up): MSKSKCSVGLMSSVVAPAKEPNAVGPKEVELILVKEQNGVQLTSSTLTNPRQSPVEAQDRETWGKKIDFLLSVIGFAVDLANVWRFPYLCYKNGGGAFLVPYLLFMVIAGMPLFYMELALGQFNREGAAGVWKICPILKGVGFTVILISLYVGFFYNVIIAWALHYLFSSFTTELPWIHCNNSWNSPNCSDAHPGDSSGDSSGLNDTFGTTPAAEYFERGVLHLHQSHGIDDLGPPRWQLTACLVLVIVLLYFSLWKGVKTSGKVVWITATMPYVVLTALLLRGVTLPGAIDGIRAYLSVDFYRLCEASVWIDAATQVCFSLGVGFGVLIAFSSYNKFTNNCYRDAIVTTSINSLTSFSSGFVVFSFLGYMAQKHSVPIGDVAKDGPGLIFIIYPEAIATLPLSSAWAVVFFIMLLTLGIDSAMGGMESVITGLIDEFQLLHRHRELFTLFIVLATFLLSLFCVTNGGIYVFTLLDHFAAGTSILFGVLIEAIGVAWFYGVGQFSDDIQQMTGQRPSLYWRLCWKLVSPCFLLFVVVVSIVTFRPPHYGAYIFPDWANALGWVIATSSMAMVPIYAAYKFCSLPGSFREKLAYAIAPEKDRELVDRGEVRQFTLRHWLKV

This experiment has as its target Sodium-dependent dopamine transporter (Homo sapiens) (UniProt Q01959). Nature of the experiment: changed hDAT dopamine uptake under cocaine IC80, either direction, primary screen, cocaine antagonist project, cell-based, LLC-PK1 hDAT, [14C]-dopamine uptake, MLSMR (AID 449768).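 Further: scored against the spread of the other compound wells on the same plate.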 The following applies: LLC-PK1 hDAT cells, [14C]-dopamine uptake with cocaine IC80; at 10 µM; actives deviate in either direction.
`Cc1ccc(S(=O)(=O)Oc2ccc(/C=N/NC(=O)c3c(Cl)cnn3C)cc2)cc1`: the B-score is -7.83 (active).

Take `C[C@]1(C(=O)NCCc2c[nH]c3ccccc23)C=C[C@@H](Cc2ccccc2)N1C(=O)c1ccccc1`: the B-score is 2.48 (active).

`COC(C/C=C/C(=O)[C@@H](C)OCc1ccccc1)OC`: the B-score was 0.0548.

Regarding `CCO[C@@H]1OC(C(=O)NCc2nc3ccccc3[nH]2)=C[C@H](C2CCCCC2)[C@H]1CCCO`, the B-score was 0.35.

As for `CCOC(=O)c1c(NC(=O)C(C)Sc2c[nH]c3ccccc23)sc2c1CCC2` (stereo not given), the B-score is -0.485.

For the molecule `Cc1ncn(C23CC4CC(CC(O)(C4)C2)C3)n1`, the B-score was -8.14 (active).

As to `C#CCO[C@@H]1C[C@H](n2cnc3c(=O)[nH]c(NC(=O)C(C)C)nc32)O[C@@H]1CO`, the B-score is 0.438.

For the molecule `CCOc1cc2[nH]c(=O)n(CCC(=O)NCc3ccc(OC)cc3)c(=O)c2cc1OCC`, the B-score is -0.216.

As for `CNC(=O)c1ccc2nc(NC(C)=O)sc2c1`, the B-score was -0.144.

For `Cn1c(=O)cc(OCCCC(=O)N2CCN(Cc3ccc4c(c3)OCO4)CC2)c2ccccc21`, the B-score is -0.011.

`CC1=C(C(=O)OCc2ccccc2)C(c2ccc(C(F)(F)F)cc2)NC(=O)N1CCCCCC(=O)O` (stereo not given): the B-score is 0.765.

Take `COC(=O)C1=C(N)Oc2cc(C)oc(=O)c2C1c1cccnc1` (stereo not given): the B-score was 0.0204.

`COc1ccc2nc(NC(=O)c3ccc(Br)s3)sc2c1`: the B-score was -2.65 (active).

Take `Nc1nonc1-c1nc2ccccc2n1Cc1ccc(F)cc1`: the B-score is -0.103.

For `CCOC(=O)CNC(=O)CSc1nnc(COc2ccc(Cl)cc2)n1CC`, the B-score was 0.0208.

Regarding `COc1cc(C2C(C(=O)c3ccc(C)o3)=C(O)C(=O)N2Cc2cccnc2)ccc1O` (stereo not given), the B-score was -0.83.

`COc1ccc(OCCCC(=O)Nc2nnc(C3CCCO3)s2)cc1` (stereo not given): the B-score is -0.0765.

For `O=C(Nc1cccc(-c2nc3ncccc3o2)c1)c1ccco1`, the B-score is 0.346.

As to `CCO[C@@H]1OC(C(=O)NC2CC2)=C[C@H](C)[C@H]1CCCO`, the B-score is 0.173.

On to `COC(C[C@@H]1O[C@@H]1C(=O)[C@H](C)OCc1ccccc1)OC`, for which the B-score was -1.33.

Consider `Cc1cc(C)n(-c2ccc(Cl)c(C(=O)O)n2)n1`, for which the B-score was -1.42.

For `CC(=O)Nc1nonc1-c1nc2ccccc2n1Cc1ccccn1`, the B-score was 3.49 (active).

Consider `CCOC(=O)N1CCN(C(=O)c2ccc(S(=O)(=O)c3ccc(C)cc3)c(NC(C)=O)c2)CC1`, for which the B-score is -7.14 (active).

For the molecule `COC(=O)C1=C[C@@H](C(=O)OC)[C@@H]2C3=C(C(=O)[C@]2(C)NC(=O)c2ccccc2)[C@H](C)n2c(=O)n(C)c(=O)n2[C@@H]3C1`, the B-score is -0.415.

In the case of `c1ccc(-n2ncc3c(N4CCCC4)ncnc32)cc1`, the B-score is 0.432.

Take `COc1ccc(N2C(=O)C3CCCN3C2c2cc(OC)c(OC)cc2OC)cc1` (stereo not given): the B-score is -1.27.

`COC(=O)c1ccc(C(NC(=O)OCc2ccccc2)/C(F)=C/[C@@H](C)C(=O)O)cc1` (stereo not given in full): the B-score was -0.297.

On to `CC(=O)Nc1ccc(NC(=O)c2sc3nc4c(c(-c5ccc(C)cc5)c3c2N)CCC4)cc1`, for which the B-score is -0.372.

Consider `COC(C[C@@H](O)C[C@@H](O)[C@H](C)OCc1ccccc1)OC`, for which the B-score was -0.417.

In the case of `COc1ccc(C(CC(=O)N2CCN(c3ccccc3)CC2)c2c(O)cc(OC)cc2OC)cc1` (stereo not given), the B-score was 1.37.

Turning to `CCOC(=O)/C=C/CN(C(=O)OC(C)(C)C)S(=O)(=O)N1CC=CC1`, the B-score is -1.8e-05.

As to `CCCCN1C(=S)NC[C@@H]1C(C)CC` (stereo not given in full), the B-score was -0.761.

With `C#CCOCCOCCOCCNc1nc(N2CCN(C(=O)[C@H](Cc3ccc(O)cc3)n3cc(C(N)CC(C)C)nn3)CC2)nc(N2CCN(C(=O)[C@H](CCC(=O)O)n3cc(C(N)[C@H](C)CC)nn3)CC2)n1` (stereo not given in full), the B-score is -0.0315.

Regarding `C#CCOCCOCCOCCNc1nc(N2CCN(C(=O)[C@H](CCC(=O)O)n3cc(C(N)CO)nn3)CC2)nc(N2CCN(C(=O)[C@H](CCCCN)n3cc(C(N)[C@H](C)CC)nn3)CC2)n1` (stereo not given in full), the B-score was -0.0414.

As to `CCOc1ccc(-c2nnn(CC(=O)N3CCN(c4ccc(OC)cc4)CC3)n2)cc1OCC`, the B-score is -0.869.

Regarding `COc1cc2c(cc1OC)CN(C(=O)c1cc(=O)c3ccccc3o1)CC2`, the B-score was 3.91 (active).

`Cc1ccc(-n2c(C)cc(/C=C(\C#N)C(=O)NCC3CCCO3)c2C)cc1` (stereo not given): the B-score was 3.1 (active).

In the case of `O=C(Nc1ccc2oc(-c3ccc4ccccc4c3)nc2c1)c1cccs1`, the B-score was -1.07.

As for `COC(=O)Nc1c(C)n(C)n(-c2ccccc2)c1=O`, the B-score is 0.348.

Turning to `C=CCC1(C(=O)N(C)Cc2ccccc2)CCN(C(=O)OC(C)(C)C)CC1`, the B-score was 1.32.

With `C#CCCOC(=O)N1C2=NC(C(=O)OC)=C(C(=O)OC)[C@@H]3N(C)c4ccc(OC)cc4[C@]23C[C@H]1C(=O)OC`, the B-score is -0.658.

In the case of `COc1ccc(S(=O)(=O)N2CCC(C(=O)N3CCc4ccccc4C3)CC2)cc1OC`, the B-score is 0.19.

As for `COc1ccc(C2/C=C\CN(S(=O)(=O)c3cccs3)CC(=O)N2Cc2ccc(F)cc2)cc1` (stereo not given), the B-score was 0.769.

In the case of `COC(=O)C(NC(=O)c1ccc(OC)cc1)(Nc1ncc(S(=O)(=O)c2ccc([N+](=O)[O-])cc2)s1)C(F)(F)F` (stereo not given), the B-score is 1.29.

In the case of `CC(C)CC(CO)N1CCN(C(=O)c2ccc(Cl)cc2Cl)CCC1=O` (stereo not given), the B-score was -0.933.

As to `COc1ccccc1C1C2=C(COC2=O)Nc2cc3c(cc21)OCO3` (stereo not given), the B-score was -2.97 (active).

`O=C(O)CCSc1nnc(-c2ccccc2)n1-c1ccccc1`: the B-score was -0.0697.

Turning to `COCCN1C(=O)N[C@@H](c2ccccc2)C(C(=O)OC)=C1C`, the B-score is -0.275.

With `COC(=O)CCCCCN1C(=O)NC(c2ccc(-c3ccccc3)cc2)C(C(=O)OCc2ccccc2)=C1C` (stereo not given), the B-score is -5.33 (active).

Take `CC1=C(N2CCN(c3ncccn3)CC2)CCC1=O`: the B-score is 0.343.

In the case of `COc1ccc(NC(=O)ON=C2c3ccccc3-c3ccccc32)cc1`, the B-score is 3.84 (active).

For `CCOC(=O)c1ccc(NC(=O)c2c(NCc3ccccc3)[nH]c(=O)[nH]c2=O)cc1`, the B-score was -0.0313.

As to `CCOC(=O)c1ccc(NC(=O)c2c(N)n(C)c(=O)[nH]c2=O)cc1`, the B-score was -0.175.

Regarding `CNC(=O)CN1C(=O)c2ccccc2S1(=O)=O`, the B-score was -0.143.

Regarding `O=C(COc1ccccc1)NCc1ccc2c(c1)OCO2`, the B-score is -0.475.

With `C=C1C2C[C@H](O)C(C)(C)[C@@]2(O)[C@H](O)C[C@]23C[C@@](C)(O)[C@H](CC[C@H]12)[C@H]3O` (stereo not given in full), the B-score is -0.371.

On to `O=C1NC[C@@H](Cc2ccc(O)cc2)N(CCc2cccc(F)c2)C1=O`, for which the B-score is 0.0299.

Turning to `Cc1ccc(CNC(=O)c2ccc3c(c2)S(=O)(=O)c2ccccc2C3=O)cc1`, the B-score was 0.00832.

Consider `CC(=O)Oc1ccc(C(=O)Nc2nccs2)cc1`, for which the B-score is -1.53.

As for `Cc1ccc(/C=N/NC(=O)C(NC(=O)c2ccccc2)c2n[nH]c(=O)c3ccccc23)cc1` (stereo not given), the B-score was 5.41 (active).

For the molecule `O=C(Nc1cccc2ccccc12)N1CCN(Cc2ccc3c(c2)OCO3)CC1`, the B-score was 0.465.

As for `CCCOc1ccccc1C1CC(=O)Nc2cc3c(cc21)OCO3` (stereo not given), the B-score was -1.06.

As to `Cc1ccc(Cn2nnc3c(=O)n(CC(=O)N4CCCCC4)cnc32)cc1`, the B-score was 0.247.

On to `COC(=O)c1ccc(C(=O)OC)c(NC(=S)N2CCCCC2)c1`, for which the B-score was 0.301.

On to `Cc1ccc(NC(=S)NCCN2CCOCC2)cc1`, for which the B-score is -0.206.

Consider `CCC(=O)Nc1cccc(C2=NOC3(C2)C[C@@H](C(N)=O)N(C(=O)c2cc([N+](=O)[O-])cc([N+](=O)[O-])c2C)C3)c1` (stereo not given in full), for which the B-score was -0.0284.

As to `c1ccc(-c2[nH]ncc2-c2nc3ccccc3[nH]2)cc1`, the B-score is 0.018.

For `COc1ccc(SCCN2CCN(CC(C)C)CCC2=O)cc1`, the B-score is -0.972.

Take `COC(=O)CNC(=O)c1ccccc1[N+](=O)[O-]`: the B-score is -0.561.

For `C#CCNC(=O)C1=C[C@@H](c2ccccc2)[C@H](CCCO)[C@@H](OCC)O1`, the B-score is -0.204.

As for `COc1ccc(C#Cc2c(-c3ccc(OC)cc3)oc3ccc(-c4ccc5c(c4)OCO5)cc23)cc1`, the B-score was 0.0246.

Turning to `COC(=O)COc1cccc2c(=O)n(CC(=O)NCCc3ccc(OC)c(OC)c3)ccc12`, the B-score was -1.43.

As for `COc1cccc(N2C(=O)C3CCCN3C2c2ccc(F)cc2)c1` (stereo not given), the B-score was -0.103.

Consider `NC1=NC[C@@H](Cc2ccc(O)cc2)N1CC1CCCCC1`, for which the B-score was 0.203.

On to `COc1cc(C(=O)Nc2nccs2)cc(OC)c1OC`, for which the B-score was -0.0124.

For `CCCCOC(=O)Nc1nccs1`, the B-score is 16.3 (active).

As for `CC(=O)NC(Cc1ccc(F)cc1)C(=O)O` (stereo not given), the B-score was -0.111.

As for `COc1ccc(N2C(=O)C3CCCN3C2c2cccc(OC)c2)cc1` (stereo not given), the B-score is -2.41 (active).

In the case of `CC(N)C12CC3CC(CC(O)(C3)C1)C2` (stereo not given), the B-score was -0.549.

In the case of `O=C(c1ccccc1)c1cc(-c2ccccn2)c(N2CCOCC2)s1`, the B-score is 1.13.

Take `Nc1nonc1-c1nc2ccccc2n1CCC(=O)O`: the B-score was 0.142.

Consider `Cc1ccc(Cc2c(C)nc3nc(SCC(=O)NCCN4CCOCC4)nn3c2C)cc1`, for which the B-score was 2.86 (active).

`CCCCCC(=O)Nc1ccc2oc(-c3ccncc3)nc2c1`: the B-score was 1.15.

Turning to `CN1CCN(C(=O)C2=C[C@H](c3ccc4c(c3)OCO4)C[C@H](OCc3ccc(CO)cc3)O2)CC1`, the B-score is 0.0245.

Turning to `CCOC(=O)C1=C(C)Nc2sc(C(=O)c3ccc(Br)cc3)c(N)c2C1c1ccc(C(=O)OC)cc1` (stereo not given), the B-score was 2.41 (active).
